The structures appear in SMILES notation. Some of the results follow. A number with no mark means an inactive call. The source made the active and inactive calls. Rule as the data show it: active = IC50 below about 80 µM; inactive = the rest.

The nature of this experiment: fluorescent counter-screen in isolated mitochondria, dose response, counter-screen for MPTP inhibitor project, biochemical, fluorescence, uHTS hits (AID 651564). The following applies: isolated mitochondria counterscreen, fluorescence read-out.
With `CC(Cc1ccccc1)NCCC(c1ccccc1)c1ccccc1` (stereo not drawn), the IC50 is 18.7 µM (active).
Then `O=Cc1cn(Cc2ccc(F)cc2Cl)c2ccccc12`, with 22.6 µM (active).
Then `COc1ccc(C2NCc3ccc4c(c3-n3cccc32)OCO4)cc1OC` (stereo not drawn), with above 80 µM.

The record behind these values is PubChem BioAssay AID651564 (Sanford-Burnham Center for Chemical Genomics, 2012).
